Laboratory results as given in paper PMC5540273 (PLoS ONE, 2017).

Key:
Settings in all cases: concentration: 1 μM, replicates: in singlicate; n = 1
TNNI3K = tested on: TNNI3K
TRKA = tested on: T1, TRKA
T1 construct: gene NTRK1

TRKB = tested on: TRKB
TRKC = tested on: T2, TRKC
T2 construct: gene NTRK3

TRPM6 = tested on: TRPM6
TSSK1B = tested on: TSSK1B
TSSK3 = tested on: TSSK3
TTK = tested on: TTK
TXK = tested on: TXK
[1] = tested on: TYK2(JH1domain-catalytic)
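Also: KINOMEscan kinase panel screen.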

SMILES	%Inh (TNNI3K) [%]	%Inh (TRKA) [%]	%Inh (TRKB) [%]	%Inh (TRKC) [%]	%Inh (TRPM6) [%]	%Inh (TSSK1B) [%]	%Inh (TSSK3) [%]	%Inh (TTK) [%]	%Inh (TXK) [%]	%Inh [1] [%]
CN1CCN(Cc2cccc(-c3ccc4c(Nc5ccc(Oc6ccccc6)cc5)ccnc4c3)c2)CC1 [GW578342]	6	43	0	19	39	0	6	0	5	8
Oc1cc(Nc2ccnc3cc(I)ccc23)ccc1F [GW552771]	2	0	23	26	26	6	13	0	94.5	32
CC(=O)Nc1nc2cnc(Nc3cc(NC(=O)c4cccc(C5(C#N)CC5)c4Cl)ccc3C)nc2s1	18	0	0	0	0	0	0	21	33	0
CN(C)S(=O)(=O)c1cc(-c2ccc3nccc(-c4cccc(S(N)(=O)=O)c4)c3c2)cnc1N [GSK1669921]	8	87	0	48	4	3	18	47	26	13
Fc1ccc(-c2ncn(C3CCNCC3)c2-c2ccnc(Oc3ccc(-c4ccccc4)cc3)n2)cc1 [SB-245391]	42	13	0	19	19	0	15	22	8	32
FC(F)(F)c1ccc(/C=C/c2cncnc2Nc2ccc3[nH]c(Cc4ccccc4)nc3c2)cc1 [GW709199]	0	0	8	0	0	0	0	0	0	41
Cc1ccc(S(=O)(=O)Nc2ccc(Nc3nccc(Nc4cccc5[nH]ncc45)n3)cc2)cc1 [GSK581271]	7	0	33	24	11	4	11	0	77	42
Cn1cc(-c2ccc3c(c2)CCN3C(=O)Cc2cccc(F)c2)c2c(N)ncnc21 [GSK2603358]	0	34	55	50	0	5	11	67	25	22
COc1cccc(NC(=O)NC2CCN(c3ccnc(Nc4cc(OC)c(OC)c(OC)c4)n3)C2)c1 (stereo not drawn) [GSK1379763]	0	54	63	89	3	3	20	5	1	20
Nc1n[nH]c2cnc(-c3ccccc3)cc12 [SB-642124]	0	0	28	20	9	30	12	0	3	79
Cc1occc1-c1ncc(OC[C@@H](N)Cc2c[nH]c3ccccc23)cc1-c1ccc2[nH]nc(C)c2c1.O=C(O)C(F)(F)F [GSK682037]	5	33	13	0	0	16	13	22	47	7
CCn1c(-c2nonc2N)nc2c(C#CC(C)(C)O)ncc(OCCCCN)c21.O=C(O)C(F)(F)F.O=C(O)C(F)(F)F [GSK507274]	9	0	19	1	0	80	99.5	21	49	33
O=C(Nc1cccc(-c2nn3ncccc3c2-c2ccnc(Nc3ccccc3)n2)c1)c1c(F)cccc1F [GSK198271]	36	0	0	0	55	0	18	7	84	7
CCn1c(-c2nonc2N)nc2c(C#CC(C)(C)O)nc(OC[C@H](N)c3ccccc3)cc21 [GSK943949]	0	18	0	18	0	49	82	15	8	19
C[C@@H]1CC[C@@H](C(=O)Nc2ccccc2)CN1c1cc(-c2ccc3c(N)n[nH]c3c2)nc(N)n1 [GSK2286062]	0	12	0	13	0	0	0	9	0	15
